S16 F2sN tox: Cell viability qHTS assay in S16 Pmp22-F2sN cells. S16 Pmp22-F2sN Schwann cells viability, CellTiter-Glo, 24 h. Potency, µM (doses to about 57.5 µM), without a hit: top-dose activity change, negative = cytotoxicity, actives largely listed as cytotoxic. actives 0.48% (n = 43,000). AID 1508642, 2021; note: potency is the fitted concentration of half-maximal effect; % is set by controls: 0 for no effect and ±100 for the full control effect; nearly all actives have a fitted effect of over 65% in size
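Viability was measured by CellTiter-Glo luminescence (15 min, room temperature). This followed 24 h at 37 °C of compound exposure (23 nL pin transfer) in S16 Pmp22-F2sN Schwann cells, 500-1,000 per well.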
PMP22 txn prim: Cell-based coincidence reporter assay to measure PMP22 gene transcription in S16 Pmp22-F2sN cells - Primary screen. S16 Pmp22-F2sN Schwann cells (luciferase reporters placed in the Pmp22 gene), FLuc/NLuc coincidence luminescence, 24 h. Potency, µM (highest dose often 57.5 µM), without a hit: at the highest dose activity change, negative = inhibition, most hits filed as inhibitors. actives 2% (n = 43,000); active = clear falling dose curves in both reporters; inconclusive = both reporters move, but less clearly or upward; inactive = either reporter flat; the % is the NLuc reporter signal; note: potency is the fitted concentration of half-maximal effect; % is set by controls: 0 for no effect and ±100 for the full control effect
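qHTS, 1536-well. Cells seeded, compounds added by pin tool, 24 h 37C. Nano-Glo reagent 1 (lysis/FLuc), 10 min RT, read; Stop&Glo, 10 min RT, read NLuc.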
mTORC1 inh: Acumen qHTS Assay for Inhibitors of the mTORC1 Signaling Pathway in MEF (Tsc2-/-, p53-/-) Cells: Sytravon. Tsc2-/- p53-/- MEF, phospho-rpS6 immunofluorescence/PI, 24 h. Potency, µM (top dose mostly 38.3 µM), inactives show at the top dose activity change, negative = inhibition, usual class: inhibitors. actives 0.78% (n = 44,000). AID 493208, 2011;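 note: potency is the fitted concentration of half-maximal effect; plate controls were DMSO for no effect and rapamycin for full effect; nearly all actives have a fitted effect of over 50% in size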
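Read-out: phospho-S6 Alexa-488 intensity over PI intensity per well, scored as % active cells using thresholds from rapamycin (7.5 nM) and DMSO controls. Tsc2-/-, p53-/- MEFs exposed to compound for 24 h; PI cell count recorded as viability.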
OvCa metastasis: Primary qHTS assay for Inhibitors of ovarian cancer metastasis using an organotypic tumor microenvironment (TME) model; SKOV3ip1-GFP adhesion/invasion on 3D omental model, fluorescence; Potency, µM (series often up to 45.8 µM), for inactives: at the top dose activity change, negative = inhibition, actives largely listed as inhibitors; actives 0.1% (n = 46,000);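 note: potency is the fitted concentration of half-maximal effect; plate controls were DMSO wells for no effect and tomatine positive control wells for full effect; nearly all actives have a fitted effect of over 65% in size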
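Primary human omental fibroblast/mesothelial 3D culture pre-formed 48 h. SKOV3ip1-GFP cells added with compounds (0.36-46 umol/L), incubated 2 h RT/16 h 37 C, fixed; GFP cells quantified at 488/509 nm.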
p53null 32C tox: qHTS Screen for Compounds that Selectively Target Cancer Cells with p53 Mutations: Cytotoxicity of p53 Null Cells at the Permissive Temperature | H1299-neo p53 null cells, ATP luminescence, 24 h, 32C | actives 0.62% (n = 55,000) | AID 903, 2007 | Potency, µM (doses to about 46.1 µM), without a hit: at the highest dose activity change, negative = cytotoxicity, actives largely listed as cytotoxic;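 note: potency is the fitted concentration of half-maximal effect; 0% = DMSO only and -100% = full killing by 100 µM tamoxifen; nearly all actives have a fitted effect of over 55% in size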
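We seeded p53-null H1299-neo cells, incubated them overnight at 37C, and added compounds across a range up to 46 uM. After 24 hours at 32C, ATP reagent was applied for 20 min at room temperature and luminescence recorded.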
p53null 39C tox: qHTS Screen for Compounds that Selectively Target Cancer Cells with p53 Mutations: Cytotoxicity of p53 Null Cells at the Nonpermissive Temperature; H1299 p53-null (neo) cells, 39C, ATPlite viability, 24 h; Potency, µM (highest dose often 46.1 µM), for the others: top-dose activity, negative = cell killing, hits mostly cytotoxic; actives 0.97% (n = 55,000);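 note: potency is the fitted concentration of half-maximal effect; 0% = DMSO only and -100% = full killing by 100 µM tamoxifen; nearly all actives have a fitted effect of over 50% in size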
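Temperature-shift cytotoxicity format: compound titrations on p53-null or A138V-expressing H1299 cells held 24 hr at 39C, cell ATP then measured, AC50 from Hill model.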
NLuc sat counter: Biochemical NLuc saturation counterscreen for small molecule modulators of PMP22 gene expression - Nano-Glo assay. shares compounds with PMP22 txn prim. Potency, µM (titrated, usually from 57.5 µM), for inactives: at the highest dose activity change, negative = inhibition, most hits filed as inhibitors. AID 1508638, 2021. actives 4% (n = 690). Secreted NLuc enzyme (filtered S16 cell medium), Nano-Glo luminescence; note: potency is the fitted concentration of half-maximal effect; % is set by controls: 0 for no effect and ±100 for the full control effect
NLuc Km counter: Biochemical coelenterazine-based NLuc counterscreen for small molecule modulators of PMP22 gene expression - Km assay; shares compounds with PMP22 txn prim; secreted NLuc enzyme, coelenterazine luminescence, Km conditions; Potency, µM (doses to about 57.5 µM), inactives show at the highest dose activity change, negative = inhibition, actives largely listed as inhibitors; actives 5% (n = 690); note: potency is the fitted concentration of half-maximal effect; % is set by controls: 0 for no effect and ±100 for the full control effect
FLuc counter: Biochemical FLuc counterscreen for small molecule modulators of PMP22 gene expression. shares compounds with PMP22 txn prim. purified P. pyralis FLuc, luminescence, 10 min. Potency, µM (titrated, usually from 57.5 µM), for the others: at the top dose activity, negative = inhibition, actives largely listed as inhibitors. 690 tested, under 10 active. AID 1508640, 2021; note: % of control where 0% means no effect
Target sequence (P08659 whole entry, looked up): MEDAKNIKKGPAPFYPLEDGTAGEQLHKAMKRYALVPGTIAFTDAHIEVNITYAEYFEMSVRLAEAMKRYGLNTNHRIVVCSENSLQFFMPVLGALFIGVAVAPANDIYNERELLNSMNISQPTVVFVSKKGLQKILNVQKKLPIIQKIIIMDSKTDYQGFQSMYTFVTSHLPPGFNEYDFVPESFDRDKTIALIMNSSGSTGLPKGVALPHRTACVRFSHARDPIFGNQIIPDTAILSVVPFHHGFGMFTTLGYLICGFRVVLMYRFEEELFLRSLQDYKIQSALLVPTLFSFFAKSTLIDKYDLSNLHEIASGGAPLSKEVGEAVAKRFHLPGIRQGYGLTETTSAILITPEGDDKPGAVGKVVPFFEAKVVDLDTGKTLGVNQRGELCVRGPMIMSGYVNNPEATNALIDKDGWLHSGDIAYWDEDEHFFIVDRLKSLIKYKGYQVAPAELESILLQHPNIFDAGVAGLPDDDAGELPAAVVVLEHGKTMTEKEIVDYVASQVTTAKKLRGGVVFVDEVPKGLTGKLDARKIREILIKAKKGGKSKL
S16 F2sN tox cnf: Cell viability qHTS assay in S16 Pmp22-F2sN cells - Confirmatory screen; shares compounds with PMP22 txn prim; AID 1508641, 2021; Potency, µM (top dose mostly 57.5 µM), inactives show top-dose activity change, negative = viability loss, usual class: cytotoxic; S16 Schwann cells viability, CellTiter-Glo ATP luminescence, 24 h; actives 7% (n = 690); note: potency is the fitted concentration of half-maximal effect; % is set by controls: 0 for no effect and ±100 for the full control effect
PMP22 txn conf: Cell-based coincidence reporter assay to measure PMP22 gene transcription in S16 Pmp22-F2sN cells - Confirmatory screen. actives 22% (n = 690). shares compounds with PMP22 txn prim. Potency, µM (series often up to 57.5 µM), inactives show at the top dose activity change, negative = inhibition, hits mostly inhibitors. S16 Schwann cells Pmp22-F2sN, dual luciferase, 24 h. AID 1508646, 2021; active = clear falling dose curves in both reporters; inconclusive = both reporters move, but less clearly or upward; inactive = either reporter flat; the % is the FLuc reporter signal; note: potency is the fitted concentration of half-maximal effect
PMP22 prot conf: Cell-based HiBiT reporter assay to measure PMP22 protein expression in S16 Pmp22-HiBiT cells - Confirmatory screen. shares compounds with PMP22 txn prim. S16 Schwann cells Pmp22-HiBiT, luminescence, 48 h. Potency, µM (titrated, usually from 27.9 µM), inactives show at the highest dose activity change, negative = inhibition, hits mostly inhibitors. 95 tested, under 10 active. AID 1508647, 2021
Target sequence (P25094 whole entry, looked up): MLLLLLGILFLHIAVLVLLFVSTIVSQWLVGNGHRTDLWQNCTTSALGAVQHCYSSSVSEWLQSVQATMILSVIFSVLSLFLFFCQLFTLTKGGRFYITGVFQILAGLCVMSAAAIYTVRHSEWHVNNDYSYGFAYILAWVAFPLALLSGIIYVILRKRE
The depositor's hits bear a star; i = inactive; ? = inconclusive; nt = no result shown. Only some compounds are listed: those with a hit (about 3.1% of all), similar ones and a draw of the others. Unless noted, calls come from the whole dose curve; as a rule, active = well fitted curve in the direction sought with a large enough effect; inconclusive = small, poorly fitted or top-dose-only effect, or another doubt; inactive = no such curve, though single readings can be large; an effect the other way counts as inactive or inconclusive.

SMILES	S16 F2sN tox	PMP22 txn prim	mTORC1 inh	OvCa metastasis	p53null 32C tox	p53null 39C tox	NLuc sat counter	NLuc Km counter	FLuc counter	S16 F2sN tox cnf	PMP22 txn conf	others
CC1CCC(Nc2ncnc3onc(-c4ccc(Cl)cc4)c23)CC1 (stereo not given)	-1%	-10%	-6%	-3%	1%	-16%	nt	nt	nt	nt	nt
COc1ccc(N2CCN(C(=O)c3nc(SC)ncc3Cl)CC2)cc1	4%	-6%	-6%	1%	2%	15%	nt	nt	nt	nt	nt
COc1ccc(-n2c(=O)c3c(c4cc(OC)ccc4n3C)n(CCC(C)C)c2=O)cc1	8%	2.1µM*	1%	10%	1%	10%	-18%	-2%	3%	9%	-21%
CN(C)CCC=C1c2ccccc2COc2ccc(CC(=O)O)cc21	nt	nt	nt	1%	nt	nt	nt	nt	nt	nt	nt
CCN(CC)CCCNC(=O)CSc1c2c(nc3cc(Cl)ccc13)CCCC2	?	6.7µM*	?	?	37%	13µM*	-3%	-1%	3%	?	10µM*	PMP22 prot conf=66%
CCOc1ccc(S(=O)(=O)NCC(c2ccco2)S(=O)(=O)c2cccs2)cc1 (stereo not given)	?	?	1%	-1%	1%	20%	nt	nt	nt	nt	nt
CCOC(=O)c1cc2c(=O)n3ccccc3nc2n(C(C)C)c1=NC(=O)c1c(-c2c(F)cccc2Cl)noc1C	?	11µM*	-1%	5%	12%	33%	?	-16%	3%	18%	?
Cc1noc(Cn2c(=O)c3cc4c(cc3n(CC(=O)Nc3ccc(C(C)C)cc3)c2=O)OCO4)n1	-1%	-17%	-7%	-5%	4%	11%	nt	nt	nt	nt	nt
COc1ccc(CNC(=O)c2ccc3c(c2)nc2n3CCCCC2)cc1	3%	-9%	3%	i	?	-57%	nt	nt	nt	nt	nt
COc1ccc(NC(=O)N2CCc3c(sc4c3CCCC4)C2c2ccc(F)cc2)cc1 (stereo not given)	?	15µM*	20%	-1%	7%	13%	-12%	-13%	2%	?	-30%
Cc1cc(Nc2sc(C(=O)c3ccc(F)cc3)c(N)c2C(=O)Nc2ccc(F)cc2)ccc1Cl	?	6.3µM*	-11%	?	1%	4%	-19%	?	3%	?	6.1µM*
NC[C@H]1O[C@H](O[C@H]2[C@@H](O)[C@@H](O[C@H]3O[C@H](CO)[C@@H](O)[C@H](N)[C@@H]3O)[C@H](N)C[C@@H]2N)[C@H](N)C[C@H]1O	nt	nt	nt	2%	nt	nt	nt	nt	nt	nt	nt
COC(=O)c1ccc(C2C=C(c3ccc(Cl)cc3)Nc3nc4ccccc4n32)cc1 (stereo not given)	-24%	?	?	-18%	10µM*	10µM*	nt	nt	nt	nt	nt
CCc1ccccc1NC(=O)Cn1c(=O)n(Cc2ccc3c(c2)OCO3)c(=O)c2ccc(C(=O)NC3CCCCC3)cc21	12%	12µM*	0%	-11%	1%	31%	1%	5%	4%	-29%	11µM*
COc1ccc(CCNc2ncnc3onc(C)c23)c(OC)c1	?	4µM*	1%	4%	-5%	-27%	-18%	4%	-17%	?	4µM*
CC(=O)N1c2c(cc(Br)cc2S(=O)(=O)Nc2ccc(OC(F)(F)F)cc2)CC1C (stereo not given)	-24%	16µM*	?	15%	25%	27%	22µM*	1.5µM*	-5%	3%	-30%
O=C(CSc1c2c(nc3ccc(Cl)cc13)CCCC2)N1CCN(c2ccc(Cl)cc2)CC1	-2%	?	1%	-5%	35%	22%	nt	nt	nt	nt	nt
COc1cc(C)c(C=CC(C)=CC=CC(C)=CC(=O)O)c(C)c1C	nt	nt	nt	-22%	nt	nt	nt	nt	nt	nt	nt

Source: PubChem (National Center for Advancing Translational Sciences (NCATS))
